Measured values: PubChem BioAssay (NCI)
This is part of a sample that, as a whole, favours compounds with a hit. Of some 83,000 tested, about 20% had one in any assay.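 Step 1: grow cells in 96-well plates. Step 2: add test compound at a single concentration. Step 3: incubate 48 h. Step 4: record percent growth.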 Values without a mark were called inactive. Active and inactive are the calls of the source. The calls were made as follows: active = growth percent below 10; inactive = the rest.

Assays:
Assay in all cases: NCI-60 one-dose screen, 48 h (100 = growth as untreated, 0 = no growth, -100 = all killed)
Details in all cases: 10 µM unless noted
[1] = tested on: NCI-H23 lung
[2] = tested on: NCI-H226 lung
[3] = tested on: NCI-H322M lung
[4] = tested on: HOP-62 NSCLC
[5] = tested on: NCI-H460 lung
[6] = tested on: HOP-92 NSCLC
[7] = tested on: NCI-H522 lung
[8] = tested on: A549/ATCC NSCLC
[9] = tested on: 786-0 renal
[10] = tested on: COLO 205 colon
[11] = tested on: DU-145 prostate
[12] = tested on: K-562 leukemia
[13] = tested on: MALME-3M melanoma
[14] = tested on: MDA-MB-231 breast
[15] = tested on: SF-268 CNS
[16] = tested on: SF-295 CNS
[17] = tested on: SF-539 CNS
[18] = tested on: UACC-257 melanoma
[19] = tested on: M14 melanoma

Structure (SMILES) | growth [1] | growth [2] | growth [3] [%] | growth [4] | growth [5] | growth [6] | growth [7] | growth [8] | growth [9] | growth [10] | growth [11] | growth [12] | growth [13] | growth [14] | growth [15] | growth [16] | growth [17] | growth [18] | growth [19]
O=C1c2ccccc2C(=O)c2c(NCCN=Cc3ccccc3O)cccc21 | 66.6% | 56.3% | 68.3 | 21.7% | 20.9% | 32% | 58.2% | 49% | -48.4% (active) | 42.2% | -26% (active) | 41.6% | 80.2% | 66.3% | 51.2% | 2.48% (active) | 62% | -14.3% (active) | 35.6%
COc1cc2nc(Cc3ccc(C)cc3)[nH]c(=O)c2cc1OC | 105% | 95.9% | 236 | 104% | 107% | 69.1% | 92.8% | 49.3% | 103% | 123% | 100% | 94.3% | 277% | 98.8% | 105% | 121% | 104% | 105% | 113%
c1ccc(C2CC(c3cccc(Nc4ccncc4)c3)=NN2c2ccccc2)cc1 (configuration not stated) | 85.8% | 96.1% | 82.5 | 71.1% | -41.9% (active) | 55.5% | 89.1% | 50.9% | 68.4% | -58% (active) | 67.7% | 0.756% (active) | -12.1% (active) | 75.3% | 86.6% | 78.6% | 78.1% | 34% | -57.4% (active)
O=C(N/N=C/c1cccnc1)c1ccccc1Nc1cccc(C(F)(F)F)c1 | 94.2% | 109% | 85.6 | 77.5% | 102% | 72% | 81.8% | 42.4% | 83.7% | 105% | 91.1% | 41.5% | 65% | 118% | 76.6% | 64.7% | 96.7% | 75.3% | 73%
COc1ccc(C2=NN(C(C)=O)C(c3cn(Cc4ccc(Cl)cc4)c4ccccc34)C2)cc1 (configuration not stated) | 73.3% | 67.6% | 83.1 | 85.7% | 86.9% | 61.2% | 69.5% | 64.6% | 89.4% | 115% | 97.4% | 52.6% | 72.2% | 78.7% | 79.9% | 85.6% | 82.1% | 81.7% | 99.4%
CN1CCN(C(=O)OCc2nc3c(N4CCOCC4)nc(-c4ccccc4)nc3n2C)CC1 | -77.1% (active) | -66.7% (active) | 58.2 | 4.63% (active) | -46.9% (active) | -63.5% (active) | -35.3% (active) | 6.44% (active) | -83.3% (active) | -53% (active) | -83.5% (active) | 2.72% (active) | -93.9% (active) | -86.2% (active) | -50.2% (active) | 47.9% | -99.6% (active) | -49.5% (active) | -73.5% (active)
NS(=O)(=O)c1cccc(NC(=O)C(=O)C2C(=O)Nc3ccccc32)c1 (configuration not stated) | 95.3% | 95.9% | 121 | 90.2% | 106% | 74.6% | 102% | 103% | 114% | 123% | 107% | 109% | 102% | 95.7% | 105% | 94.2% | 101% | 100% | 99.1%
O=C1NC(=S)NC(=O)C1=Cc1cccc(C=C2C(=O)NC(=S)NC2=O)c1 | 102% | 98.8% | 110 | 104% | 104% | 116% | 93.1% | 108% | 12.2% | 113% | 110% | 102% | 109% | 108% | 103% | 108% | 99.9% | 102% | -58.6% (active)
